Source: PubChem BioAssay (NCI)
About 83,000 compounds went through this panel and 20% of them were active in at least one assay; those are over-represented in the sample as a whole.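 Values shown are percent growth following 48 h exposure of cells in 96-well plates to a single concentration of compound; below 10 was considered active.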 Values without a mark were called inactive. Calls of active or inactive are those of the source.

Legend:
Assay in all cases: NCI-60 one-dose screen, 48 h (100 = growth as untreated, 0 = no growth, -100 = all killed)
Conditions in all cases: 10 µM unless noted
[1] = tested on: T-47D breast
[2] = tested on: BT-549 breast
[3] = tested on: MDA-MB-435 melanoma
[4] = tested on: HCT-116 colon
[5] = tested on: HCC-2998 colon
[6] = tested on: KM12 colon
[7] = tested on: MDA-MB-468 breast
[8] = tested on: SW-620 colon
[9] = tested on: MCF7 breast

SMILES	growth [1]	growth [2]	growth [3]	growth [4]	growth [5]	growth [6]	growth [7]	growth [8]	growth [9]
C=C1CC[C@@H]2[C@]3(C)COC(c4cn[nH]c4-c4ccc(C)cc4)O[C@@H]3CC[C@@]2(C)[C@@H]1C/C=C1/C(=O)OCC1O (stereo partly drawn)	39.4%	-30.5% (active)	-16.6% (active)	-68.5% (active)	2.89% (active)	39.3%	-49.3% (active)		
COc1ccc(C(=O)/C=C/c2ccccc2Br)cc1S(N)(=O)=O	-5.31% (active)		23.4%	-97% (active)	-65.6% (active)	-71% (active)	-60.3% (active)	-45.7% (active)	-70.5% (active)
COc1ccc2nc(Nc3cccc(NC(=O)c4ccc(CN5CCCN(C)CC5)c(C(F)(F)F)c4)c3)ccc2c1	-44.6% (active)	-61.4% (active)	-42.8% (active)	-47.1% (active)	-62.6% (active)	-47.5% (active)			
O=C(/C=C/c1cccc(OCc2ccc(F)cc2)c1)c1nc2ccccc2[nH]1	22.1%	16%	68.8%	-24.9% (active)	26.6%	13.6%	8.37% (active)		3.5% (active)
CC(=O)Nc1cccc(Nc2nc(N[C@H]3CCCc4ccccc43)c3ccccc3n2)c1	102%	131%	102%	108%	117%	101%	101%		
COc1cccc(/C=C/C(=O)c2ccc(OC)c(S(N)(=O)=O)c2)c1	21%		34.1%	-73.8% (active)	29.7%	-41.6% (active)	20%	8.39% (active)	7.97% (active)
C=C1CC[C@@H]2[C@]3(C)COC(c4cn[nH]c4-c4ccccc4)O[C@@H]3CC[C@@]2(C)[C@@H]1C/C=C1/C(=O)OCC1O (stereo partly drawn)	19.3%	52.2%	1.5% (active)	-20.3% (active)	16.9%	-11.3% (active)	-37% (active)		
CC(C)c1sc(NC(=O)c2cc(NC(=O)c3cc(NC(=O)c4cscn4)cn3C)cn2C)nc1C(=O)NCCCN(C)C	13%		2.17% (active)	-79.5% (active)	-74.9% (active)	59.2%	-62.7% (active)	20.5%	24.5%
O=C(COc1ccc(NC(=O)Nc2ccc(Cl)c(Cl)c2)cc1)N=Nc1c(O)[nH]c2ccc(Cl)cc12	-13% (active)		-61.4% (active)	-53.5% (active)	-51.4% (active)	-87.9% (active)	-51% (active)	-46.9% (active)	3.54% (active)
O=C1N/C(=N\c2nccs2)S/C1=C\C=C/c1ccccc1	32.7%		44.5%	12.1%	75.7%	38%	44.2%	41%	16.1%
O=C(NNc1nc2cc(F)ccc2n2c(CN3CCCCC3)ccc12)c1cnccn1	-61.5% (active)		-46.3% (active)	-86.9% (active)	-65.2% (active)	-29.8% (active)	-62.8% (active)	2.86% (active)	-55.9% (active)
Cc1cc(=O)oc2cc(OCCCCOc3ccc(/C=C/C(=O)Nc4ccccc4N)cc3)ccc12	31.4%		78.3%	45.6%	89%	31.2%	34.2%	71.9%	18.6%
OCC1(CCCc2ccccc2)CCCN(c2nccc3ccccc23)C1 (stereo not drawn)	28.3%		41.2%	14.8%	60.3%	29.1%	-15.8% (active)	39.2%	12.3%
CCN1CCN(Cc2ccc(C(=O)Nc3cccc(C#Cc4cccc5[nH]nc(N)c45)c3)cc2C(F)(F)F)CC1	-67.2% (active)		-69.1% (active)	-86.8% (active)	-91.5% (active)	-73.2% (active)	-85.5% (active)	-50.5% (active)	-84.9% (active)
COc1ccc(C(=O)/C=C/c2cccnc2)cc1S(N)(=O)=O	16.9%		73.5%	-18.1% (active)	77.3%	1.84% (active)	20.5%	13.2%	7.45% (active)
NS(=O)(=O)c1ccc(-n2cc(-c3cccc(NC(=O)c4cc(N5CCOCC5)cc(C(F)(F)F)c4)c3)nn2)cc1	47%		85.9%	87.2%	88.1%	79%	69.4%	105%	72.9%
